MsrA inh = bovine MsrA enzyme inhibitors, primary screen, biochemical, absorbance, HTS; Methionine sulfoxide reductase A (Bos taurus); inhibition, % at 15.5 µM; 360,000 tested, 0.75% active; purified bovine MsrA, absorbance read-out;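 also: 0% = vehicle wells with enzyme and 100% = reference inhibitor wells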
ABCB6 inh 2 = ABCB6 transporter inhibitors, primary screen, K562-ABCB6 cells, flow cytometry, MLPCN library; ATP-binding cassette sub-family B member 6 (Homo sapiens), Q9NP58; K562-ABCB6 porphyrin accumulation, 1 h; stronger effect = lower value; AID 602162, 2011; fluorescence ratio to DMSO, % at 10 µM; 360,000 tested, 0.19% active;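 active = fluorescence ratio to DMSO below 75%, the collection mean minus 3 SD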;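 also: signal is porphyrin accumulated inside mitochondria; 100% equals median channel fluorescence of DMSO control wells; lower ratio means ABCB6 inhibition with less porphyrin fluorescence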
Target sequence (Q9NP58 whole entry, looked up): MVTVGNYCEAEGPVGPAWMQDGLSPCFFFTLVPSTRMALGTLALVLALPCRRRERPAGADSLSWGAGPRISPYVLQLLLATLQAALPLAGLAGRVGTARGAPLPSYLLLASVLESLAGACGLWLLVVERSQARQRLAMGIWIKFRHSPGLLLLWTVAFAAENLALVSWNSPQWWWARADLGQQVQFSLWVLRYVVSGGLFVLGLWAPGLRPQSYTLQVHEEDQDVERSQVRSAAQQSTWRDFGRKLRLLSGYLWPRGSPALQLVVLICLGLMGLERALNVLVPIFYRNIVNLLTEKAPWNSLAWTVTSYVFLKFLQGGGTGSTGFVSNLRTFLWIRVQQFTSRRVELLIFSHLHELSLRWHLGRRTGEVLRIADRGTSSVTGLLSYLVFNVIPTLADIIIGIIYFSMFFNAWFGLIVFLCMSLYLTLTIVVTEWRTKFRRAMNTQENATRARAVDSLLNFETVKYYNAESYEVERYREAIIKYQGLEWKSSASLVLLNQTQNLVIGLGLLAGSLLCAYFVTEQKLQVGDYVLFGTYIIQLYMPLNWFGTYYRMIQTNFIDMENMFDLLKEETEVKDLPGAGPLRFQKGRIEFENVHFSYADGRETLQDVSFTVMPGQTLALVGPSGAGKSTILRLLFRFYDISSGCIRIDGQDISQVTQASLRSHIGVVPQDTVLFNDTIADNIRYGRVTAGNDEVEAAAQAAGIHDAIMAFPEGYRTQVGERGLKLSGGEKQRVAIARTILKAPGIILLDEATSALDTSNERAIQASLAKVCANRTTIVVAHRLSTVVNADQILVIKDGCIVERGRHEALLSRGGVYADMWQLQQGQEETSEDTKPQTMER
bovine MsrA act = bovine MsrA enzyme activators, primary screen, biochemical, absorbance, HTS; 360,000 tested, 0.3% active; purified bovine MsrA, absorbance read-out; activation, % at 10.6 µM; Methionine sulfoxide reductase A (Bos taurus); in the data active = activation above about 7.5%;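 also: 0% = vehicle and 100% = reference activator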
SMARCA2 activ = SMARCA2 (BRM) function activators, primary screen, cell-based, luminescence, high throughput. MG213 cells, MMTV-luciferase reporter, dexamethasone, overnight. activation, % at 9.1 µM. 370,000 tested, 1% active; in the data active = activation above about 7.8%;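 also: 0% = vehicle wells and 100% = reference activator wells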
MsrA conf = bovine MsrA inhibitors, retest, confirmation, biochemical, absorbance, HTS. shares compounds with MsrA inh. purified bovine MsrA, absorbance read-out. inhibition, % at 15.5 µM. 2,300 tested, 41% active. AID 651822, 2012;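 also: coupled to thioredoxin reductase with NADPH and selenocystamine and DMSO as substrate; 0% = vehicle only and 100% = full effect of reference inhibitor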
* marks the source's active call; other numbers are inactive results. A selection: hits, their analogues and other compounds. The true share with any hit is near 2.1%. Rule as the data show it, unless noted: active = inhibition above about 4.5%; inactive = the rest.

Results for Clc1ccc(COn2c(-c3ccc(Cl)cc3)nc3ccccc32)cc1 ?
MsrA inh: 0; ABCB6 inh 2: 91; bovine MsrA act: -2; SMARCA2 activ: 3

Results for Cc1cccc(C)c1NC(=O)C(c1ccc(C#N)cc1)n1c(=O)c(-c2cc3ccccc3[nH]2)nc2ccccc21 (stereo not drawn) ?
MsrA inh: 0; SMARCA2 activ: -9

How did Cc1cc(/C=C(/C#N)c2nc3ccccc3[nH]2)c(C)n1-c1cc(C(=O)O)cc(C(=O)O)c1 do in these assays?
MsrA inh: 4.9*; ABCB6 inh 2: 100; bovine MsrA act: -5; SMARCA2 activ: -2; MsrA conf: 3

Results for C/C(=N/NC(=O)c1ccc(C)s1)c1ccncc1 ?
MsrA inh: 1; ABCB6 inh 2: 101; bovine MsrA act: -2; SMARCA2 activ: 1

Results for C=CCN1N=C(/C=C/c2ccc(OC)cc2)CCC1=O ?
MsrA inh: 7.8*; ABCB6 inh 2: 96; bovine MsrA act: -2; SMARCA2 activ: 2; MsrA conf: 4.6*

How did c1ccc(-c2nc3ccccc3c3nncn23)cc1 do in these assays?
MsrA inh: 0; ABCB6 inh 2: 93; bovine MsrA act: -4; SMARCA2 activ: 1

What do the screens show for `O=C(NCCN1CCOCC1)c1sc2cc(Cl)ccc2c1Cl`?
MsrA inh: 0; ABCB6 inh 2: 96; bovine MsrA act: -1; SMARCA2 activ: 0

What do the screens show for `CC(=O)C1(C(=O)NC2CCCC2)CC(c2ccccn2)=NO1` (stereo not drawn)?
SMARCA2 activ: 0

What do the screens show for `O=C(c1ccc2nc(Cc3cccc(Cl)c3)oc2c1)N1CCOCC1`?
MsrA inh: 0; ABCB6 inh 2: 97; bovine MsrA act: -3; SMARCA2 activ: 7

How did C/C(=C\c1ccc(C)o1)C(=O)c1c(C)cc(C)[nH]c1=O do in these assays?
MsrA inh: 7.3*; ABCB6 inh 2: 97; bovine MsrA act: -8; SMARCA2 activ: 1; MsrA conf: 4

What do the screens show for `Cc1ccc(C)c(NCCCCC(=O)O)c1`?
MsrA inh: -2; ABCB6 inh 2: 100; bovine MsrA act: 0; SMARCA2 activ: -2

What do the screens show for `CCOc1cc(S(=O)(=O)NC2CC2)c(OCC)cc1-n1cnnn1`?
MsrA inh: 25*; ABCB6 inh 2: 108; bovine MsrA act: -2; SMARCA2 activ: -1; MsrA conf: 23*

How did Cc1ccc(/C=C2\SC(N3CCCCC3)=NC2=O)cc1 do in these assays?
MsrA inh: 5.0*; ABCB6 inh 2: 101; bovine MsrA act: -4; SMARCA2 activ: 6; MsrA conf: 4.8*

What do the screens show for `COc1ccc(/C(C)=N\NC(=O)c2ccco2)cc1`?
SMARCA2 activ: -4

How did COc1ccc2cc(C(=O)N/N=C/c3cc(OC)c(OC)c(OC)c3)[nH]c2c1 do in these assays?
MsrA inh: 5.8*; ABCB6 inh 2: 96; bovine MsrA act: -8; SMARCA2 activ: 0; MsrA conf: 6.4*

What do the screens show for `CCCCC(=O)Nc1nc(C)c(C(C)=O)s1`?
MsrA inh: 0; ABCB6 inh 2: 97; bovine MsrA act: -1; SMARCA2 activ: -1

What do the screens show for `CCOC(=O)N1CCN(C2=C(NS(=O)(=O)c3ccc(Br)cc3)C(=O)c3ccccc3C2=O)CC1`?
MsrA inh: -1; ABCB6 inh 2: 100; bovine MsrA act: -6; SMARCA2 activ: -2

Results for CN(C)c1ccc(C(=O)/C=C/c2ccc(Br)cc2)cc1 ?
MsrA inh: 1; ABCB6 inh 2: 107; bovine MsrA act: -3; SMARCA2 activ: 5

Results for Cc1ccc(C)c(Nc2nc3ccccc3n3cnnc23)c1 ?
MsrA inh: 11*; ABCB6 inh 2: 91; bovine MsrA act: -3; SMARCA2 activ: 2; MsrA conf: 6.7*

Results for Cc1ccc(C(=O)N/N=C/c2nc3ccccc3n2C)cc1 ?
MsrA inh: 2; ABCB6 inh 2: 94; bovine MsrA act: -5; SMARCA2 activ: -1

Results for COc1ccc(/C=N/NC(=S)Nc2c(C)n(C)n(-c3ccccc3)c2=O)cc1OC ?
MsrA inh: 5.2*; ABCB6 inh 2: 99; bovine MsrA act: 1; SMARCA2 activ: -1; MsrA conf: 4

How did COCC(C)N=Cc1c(O)[nH]c2ccccc12 (stereo not drawn) do in these assays?
MsrA inh: 3; ABCB6 inh 2: 101; bovine MsrA act: -4; SMARCA2 activ: 2

Screening results: PubChem, several laboratories
